Active and inactive are the calls of the source. The calls were made as follows: active = hit-call score of the fitted dose curve at least 0.9, where 1 is the maximum; inactive = score below 0.9.
What was measured:
[1] = read-out: TIMP metallopeptidase inhibitor 2 (TIMP2), TIMP2 (gene 7077); assay: BSK_KF3CT_TIMP2: BioMAP Diversity Plus: KF3CT Assay for TIMP metallopeptidase inhibitor 2 (TIMP2) Biomarker Activity (AID 2283071); conditions: primary human keratinocytes with fibroblasts; actives raise or lower the signal
Summary of the method: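 Keratinocyte–fibroblast co-culture, 24 h exposure; TIMP-2 ELISA, DMSO-normalised bidirectional fit. Parallel SRB (0.1%, TCA-fixed, 560 nm) total-protein staining gauges cytotoxicity.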

[2] = read-out: Transforming growth factor beta 1 (TGFb1), TGFB1 (gene 7040); assay: BSK_KF3CT_TGFb1: BioMAP Diversity Plus: KF3CT Assay for Transforming growth factor beta 1 (TGFb1) Biomarker Activity (AID 2283072); conditions: primary human keratinocytes with fibroblasts; actives raise or lower the signal
Summary of the method: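 Signal changes in either direction, relative to DMSO, define activity here. TGF-b1 is read by ELISA from a human keratinocyte-fibroblast co-culture 24 h post-dose.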

[3] = read-out: C-C motif chemokine 2 (Homo sapiens) (UniProt P13500); assay: BSK_KF3CT_MCP1: BioMAP Diversity Plus: KF3CT Assay for Monocyte Chemoattractant Protein 1 (MCP1/CCL2) Biomarker Activity (AID 2283073); conditions: primary human keratinocytes with fibroblasts; actives raise or lower the signal
Summary of the method: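 ELISA readout of MCP-1 after 24 h chemical dosing of a human skin primary co-culture of keratinocytes and foreskin fibroblasts. Activity was fitted in both directions against DMSO.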

[4] = read-out: Matrix Metallopeptidase 9 (MMP9), MMP9 (gene 4318); assay: BSK_KF3CT_MMP9: BioMAP Diversity Plus: KF3CT Assay for Matrix Metallopeptidase 9 (MMP9) Biomarker Activity (AID 2283074); conditions: primary human keratinocytes with fibroblasts; actives raise or lower the signal;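 as to AC50: MMP9 protein level quantified by ELISA in the co-culture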
Summary of the method: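 Human keratinocyte/foreskin fibroblast co-culture; compound added; 24 h; MMP-9 by ELISA; bidirectional fit vs DMSO baseline.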

[5] = read-out: urokinase plasminogen activator (uPA), PLAU (gene 5328); assay: BSK_KF3CT_uPA: BioMAP Diversity Plus: KF3CT Assay for urokinase plasminogen activator (uPA) Biomarker Activity (AID 2283075); conditions: primary human keratinocytes with fibroblasts; actives raise or lower the signal
Summary of the method: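 ELISA readout of uPA, analyzed for signal gain or loss relative to DMSO, from a human primary keratinocyte–foreskin fibroblast co-culture measured 24 h after chemical treatment.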

[6] = read-out: CD40, CD40 (gene 958); assay: BSK_LPS_CD40: BioMAP Diversity Plus: LPS Assay for CD40 Biomarker Activity (AID 2283076); conditions: primary human HUVEC with PBMC; actives raise or lower the signal
Summary of the method: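 Cells were dosed, incubated 24 h, then assayed for CD40 by ELISA. Gain or loss of signal was analysed relative to DMSO controls. The culture paired human umbilical vein endothelium with peripheral blood mononuclear cells.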

[7] = read-out: E-selectin (Homo sapiens) (UniProt P16581); assay: BSK_LPS_Eselectin: BioMAP Diversity Plus: LPS Assay for Eselectin Biomarker Activity (AID 2283077); conditions: primary human HUVEC with PBMC; actives raise or lower the signal
Summary of the method: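 Primary human vascular co-culture (endothelium plus PBMC) was dosed with chemical, then E-selectin quantified by ELISA at 24 h. Endpoint values derive from bidirectional curve fitting relative to DMSO.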

[8] = read-out: Interleukin-8 (IL8), CXCL8 (gene 3576); assay: BSK_LPS_IL8: BioMAP Diversity Plus: LPS Assay for Interleukin-8 (IL8) Biomarker Activity (AID 2283078); conditions: primary human HUVEC with PBMC; actives raise or lower the signal
Summary of the method: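 Readout is IL-8 by ELISA, taken 24 h after compounds were added to LPS-stimulated endothelial/PBMC co-cultures. Both increases and decreases relative to DMSO control were scored through bidirectional fitting.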

[9] = BSK_LPS_SRB: Viability Assessment in the BioMAP Diversity Plus: LPS Assay (AID 2283079); conditions: primary human HUVEC with PBMC;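 also: total protein by sulforhodamine B absorbance as a cytotoxicity measure; measured one day after compound addition; fitted in both directions against DMSO so loss or gain of signal counts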
Summary of the method: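 Readout is SRB absorbance at 560 nm (0.1% stain, TCA-fixed parallel cultures) as a total-protein cytotoxicity measure. Cells: primary human umbilical vein endothelium plus peripheral blood mononuclear cells, 24 h after chemical exposure; DMSO served as baseline.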

[10] = read-out: Monocyte Chemoattractant Protein-1 (MCP1), CCL2 (gene 6347); assay: BSK_LPS_MCP1: BioMAP Diversity Plus: LPS Assay for Monocyte Chemoattractant Protein-1 (MCP1) Biomarker Activity (AID 2283081); conditions: primary human HUVEC with PBMC; actives raise or lower the signal
Summary of the method: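 Human endothelial–PBMC co-cultures were dosed with chemical, then LPS-driven MCP-1 levels were quantified by ELISA at 24 h. Activity in either direction was fitted versus DMSO negative control.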

[11] = BSK_LPS_PGE2: BioMAP Diversity Plus: LPS Assay for Prostaglandin E2 (PGE2) Biomarker Activity (AID 2283082); conditions: primary human HUVEC with PBMC; actives raise or lower the signal
Summary of the method: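 Endpoint derived from bidirectional curve fitting versus DMSO of ELISA-measured PGE2 in LPS-stimulated human primary vascular co-culture (HUVEC with PBMC) harvested at 24 h.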

[12] = read-out: Macrophage colony-stimulating factor (MCSF), CSF1 (gene 1435); assay: BSK_LPS_MCSF: BioMAP Diversity Plus: LPS Assay for Macrophage colony-stimulating factor (MCSF) Biomarker Activity (AID 2283083); conditions: primary human HUVEC with PBMC; actives raise or lower the signal
Summary of the method: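 ELISA readout of M-CSF after 24 h compound exposure in a human endothelial/PBMC co-culture. Activity, in either direction, is fitted relative to DMSO vehicle.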

[13] = read-out: Tissue Factor, F3 (gene 2152); assay: BSK_LPS_TissueFactor: BioMAP Diversity Plus: LPS Assay for Tissue Factor Biomarker Activity (AID 2283084); conditions: primary human HUVEC with PBMC; actives raise or lower the signal
Summary of the method: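 ELISA signal for cell-surface Tissue Factor (CD142) was read 24 h after compound dosing of an LPS-stimulated human endothelial–PBMC primary co-culture. Gain or loss of signal was scored relative to DMSO.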

[14] = read-out: Tumor necrosis factor (Homo sapiens) (UniProt P01375); assay: BSK_LPS_TNFa: BioMAP Diversity Plus: LPS Assay for Tumour Necrosis Factor alpha (TNFa) Biomarker Activity (AID 2283085); conditions: primary human HUVEC with PBMC; actives raise or lower the signal
Summary of the method: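 Primary human vascular co-culture of HUVEC and PBMC; TNFa ELISA 24 h after treatment, analysed as increase or decrease relative to DMSO control.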

[15] = read-out: Vascular cell adhesion molecule 1 (VCAM1), VCAM1 (gene 7412); assay: BSK_LPS_VCAM1: BioMAP Diversity Plus: LPS Assay for Vascular cell adhesion molecule 1 (VCAM1) Biomarker Activity (AID 2283086); conditions: primary human HUVEC with PBMC; actives raise or lower the signal
Summary of the method: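 Primary human vascular co-culture (umbilical vein endothelium plus PBMC) stimulated with LPS received chemical; 24 h later VCAM-1 was read by ELISA. Overt cytotoxicity was assessed by sulforhodamine B staining of parallel cultures at the same time point.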

[16] = read-out: CD40, CD40 (gene 958); assay: BSK_SAg_CD40: BioMAP Diversity Plus: SAg Assay for CD40 Biomarker Activity (AID 2283088); conditions: primary human HUVEC with PBMC; actives raise or lower the signal
Summary of the method: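 Compounds were dosed onto a human primary endothelial–PBMC co-culture, and after 24 h CD40 was quantified by ELISA using a fluorescence signal. Activity in either direction was fitted relative to DMSO.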

[17] = read-out: CD69, CD69 (gene 969); assay: BSK_SAg_CD69: BioMAP Diversity Plus: SAg Assay for CD69 Biomarker Activity (AID 2283089); conditions: primary human HUVEC with PBMC; actives raise or lower the signal;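 as to AC50: cell surface CD69 protein quantified by ELISA with fluorescence detection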
Summary of the method: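 HUVEC co-cultured with PBMC were dosed with chemical, and CD69 was measured by ELISA with fluorescence read-out 24 h later. Bidirectional curve fitting used DMSO as negative control and activity baseline.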

[18] = read-out: Monocyte Chemoattractant Protein-1 (MCP1), CCL2 (gene 6347); assay: BSK_SAg_MCP1: BioMAP Diversity Plus: SAg Assay for Monocyte Chemoattractant Protein-1 (MCP1) Biomarker Activity (AID 2283090); conditions: primary human HUVEC with PBMC; actives raise or lower the signal
Summary of the method: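 MCP-1 levels in the endothelial–PBMC SAg co-culture were quantified by ELISA at 24 h post-dosing; both increases and decreases versus DMSO scored. Cytotoxicity monitored by SRB total protein in parallel cultures.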

[19] = read-out: CD38, CD38 (gene 952); assay: BSK_SAg_CD38: BioMAP Diversity Plus: SAg Assay for CD38 Biomarker Activity (AID 2283087); conditions: primary human HUVEC with PBMC; actives raise or lower the signal
Summary of the method: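 Fluorescence ELISA of cell-surface CD38 served as the read-out, with either increase or decrease fitted against DMSO controls. Cells were a human umbilical vein endothelium plus PBMC co-culture under SEB/TSST-1 stimulation, measured 24 h after dosing.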

Measured: AC50

Tumor necrosis factor (Homo sapiens), sequence (P01375 whole entry, looked up): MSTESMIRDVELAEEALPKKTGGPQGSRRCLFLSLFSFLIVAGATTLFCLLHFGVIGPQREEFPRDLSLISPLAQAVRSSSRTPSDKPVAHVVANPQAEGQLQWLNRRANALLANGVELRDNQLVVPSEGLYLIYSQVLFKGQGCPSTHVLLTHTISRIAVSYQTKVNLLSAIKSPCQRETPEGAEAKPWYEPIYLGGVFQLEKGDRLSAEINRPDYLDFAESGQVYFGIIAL
E-selectin (Homo sapiens), sequence (P16581 whole entry, looked up): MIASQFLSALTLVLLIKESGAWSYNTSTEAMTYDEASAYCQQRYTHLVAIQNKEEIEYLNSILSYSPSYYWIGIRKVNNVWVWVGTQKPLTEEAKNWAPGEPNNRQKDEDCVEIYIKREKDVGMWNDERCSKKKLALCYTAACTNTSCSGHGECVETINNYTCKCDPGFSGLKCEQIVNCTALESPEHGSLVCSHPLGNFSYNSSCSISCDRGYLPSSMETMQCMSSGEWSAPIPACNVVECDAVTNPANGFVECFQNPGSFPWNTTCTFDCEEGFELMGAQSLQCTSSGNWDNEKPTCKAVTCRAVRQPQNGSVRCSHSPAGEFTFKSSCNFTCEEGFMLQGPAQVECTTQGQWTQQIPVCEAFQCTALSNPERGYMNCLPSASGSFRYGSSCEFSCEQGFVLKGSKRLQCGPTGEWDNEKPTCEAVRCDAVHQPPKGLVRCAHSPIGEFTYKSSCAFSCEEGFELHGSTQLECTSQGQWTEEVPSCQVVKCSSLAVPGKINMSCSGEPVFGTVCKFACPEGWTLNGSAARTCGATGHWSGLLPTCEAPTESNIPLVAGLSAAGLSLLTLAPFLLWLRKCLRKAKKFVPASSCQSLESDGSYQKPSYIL

[Cl-].[Cl-].[Hg+2]
active: [1] 29.2 µM | [2] 7.74 µM | [3] 20 µM | [4] 13.5 µM | [5] 13.1 µM | [6] 38.8 µM | [7] 37 µM | [8] 30.9 µM | [9] 20 µM | [12] 31.7 µM | [13] 32.9 µM | [14] 33 µM | [15] 28.2 µM | [16] 32 µM | [17] 36.8 µM
inactive: [10] | [11] | [18]

Cc1ccc(N=C=O)cc1N=C=O
not listed: [11] | [19]
inactive: all other assays above

CCOc1cccc(C2(N3CCN(c4ccccc4)CC3)CCC(C)CC2)c1 (stereo unspecified)
not listed: [19]
inactive: all other assays above

CN(C)C(=O)Nc1ccc(Cl)cc1
not listed: [11]
inactive: all other assays above
